Assay [1] in a line: qHTS assay to identify small molecule antagonists of the estrogen related receptor (ERR) signaling pathway - cell viability counter screen (AID 1224818).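 Note: series mostly up to about 46 µM; viability measured after 17.5 h of compound exposure.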 In a few lines:
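Cells carrying the ERR pathway reporter were seeded and incubated for 6 hours before compound addition. After a 17.5-hour exposure at 37 C, live-cell protease activity was measured by CellTiter-Fluor fluorescence following 30 minutes of incubation.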
On the technique in general: In qHTS, concentration-response curves come from the screen itself.

The nature of assay [2]: qHTS assay to identify small molecule agonists of the estrogen related receptor (ERR) signaling pathway (AID 1224820). The method, boiled down: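 Quantitative HTS of the LOPAC library used NTP ERR reporter cells treated 18 h at 37 C. Signal is luminescence after One-Glo addition and a 30 min room-temperature incubation.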
Assay [3] concerns estrogen-related receptor alpha (ERRalpha) with PGC-1alpha coactivator, human. Briefly: qHTS assay to identify small molecule antagonists of the estrogen related receptor signaling pathway with the pleiotropic PPARgamma coactivator (PGC) (AID 1224821; calls by dose curve; note: nearly all actives have a fitted effect of over 50% in size; note: potency is the fitted concentration of half-maximal effect). The method, boiled down: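 Quantitative HTS for antagonism: PGC/ERR cells received compounds after 6 h attachment and were incubated 18 h at 37 C, with luminescence (One-Glo) as the endpoint.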

Assay [4] is described as follows: qHTS assay to identify small molecule antagonists of the estrogen related receptor signaling pathway with the pleiotropic PPARgamma coactivator (PGC) cell viability counter screen (AID 1224822; note: series mostly up to about 46 µM). The method, boiled down: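 Seed PGC/ERR cells (2,000/well); incubate 6 h at 37 C/5% CO2; pin-transfer compounds in DMSO; incubate 17.5 h at 37 C; add CellTiter-Fluor; after 30 min read fluorescence.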

A short description of assay [5]: qHTS assay to identify small molecule agonists of the estrogen related receptor signaling pathway with the pleiotropic PPARgamma coactivator (PGC) (AID 1224823). The method, boiled down:
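Cell-based luciferase assay in the NTP-supplied PGC/ERR line, 2,000 cells/well; 18 h compound exposure at 37 C, luminescence after One-Glo.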

Assay [6] can be described thus: qHTS assay to identify small molecule antagonists of the estrogen related receptor (ERR) signaling pathway (AID 1224819; note: nearly all actives have a fitted effect of over 50% in size; note: potency is the fitted concentration of half-maximal effect). In a few lines:
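Compounds dissolved in DMSO were pin-transferred onto ERR cells that had been plated 6 h earlier, and cells were then incubated 18 h at 37 C; signal was luciferase luminescence via One-Glo.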

Results filed as inconclusive are left out. Values without a mark were called inactive. Activity calls are given as the source filed them. Unless noted, calls come from the whole dose curve; as a rule, active = well fitted curve in the direction sought with a large enough effect in the repeat runs; inconclusive = weak or mixed curves; inactive = no such curve, though single readings can be large; an effect the other way counts as inactive or inconclusive.

On to `C[C@]12CCC3C(CC[C@H]4C[C@H](O)CC[C@]34C)C1CC[C@@H]2C(=O)CO` (stereo not given in full), for which the Potency result in assay [1], in assay [2], in assay [3] and in assay [4] was “inactive” throughout.
`CC(C)CC(NP(=O)(O)O[C@@H]1O[C@@H](C)[C@H](O)[C@@H](O)[C@H]1O)C(=O)NC(Cc1c[nH]c2ccccc12)C(=O)O` (stereo not given in full): the Potency result in assay [1], in assay [2], in assay [3], in assay [4] and in assay [5] was “inactive” each time.
Regarding `C[C@@H]1O[C@@H](O[C@H]2C[C@@H](O)[C@]3(CO)[C@@H]4C(CC[C@]3(O)C2)[C@@]2(O)CC[C@H]([C@@H]3COC(=O)C3)[C@@]2(C)C[C@H]4O)[C@H](O)[C@H](O)[C@H]1O` (stereo not given in full), the Potency result in assay [1], in assay [2] and in assay [5] was “inactive” each time. Also, the Potency in assay [6] was 1.19 µM (active); in assay [3], 3.48 µM (active).
For the compound `NC(Cc1cc(O)c(O)cc1O)C(=O)O` (stereo not given), the Potency entry in assay [1], in assay [2], in assay [3], in assay [4] and in assay [5] was “inactive” in each case.
With `Oc1ccc2c3c1O[C@H]1c4oc5ccccc5c4C[C@@]4(O)C(C2)N(CC2CC2)CCC314` (stereo not given in full), the Potency result in assay [1], in assay [2], in assay [3], in assay [4] and in assay [5] was “inactive” each time.
On to `CCCN(CCC)[C@H]1CCc2c(F)ccc(O)c2C1`, for which the Potency result in assay [1], in assay [2], in assay [3] and in assay [4] was “inactive” in each case.
On to `C[C@]12Cc3cn4c(nc3C=C1CCC1C2CC[C@@]2(C)[C@H]1CC[C@@]2(O)C#N)nc1ccccc14` (stereo not given in full), for which the Potency result in assay [1], in assay [2] and in assay [5] was “inactive” throughout. In addition, the Potency in assay [6] is 10.6 µM (active).
As to `c1ccc2sc(C3(N4CCCCC4)CCCCC3)cc2c1`, the Potency result in assay [1], in assay [6], in assay [2], in assay [3] and in assay [5] was “inactive” in each case.
Regarding `NNC(=O)c1ccc(O)cc1`, the Potency result in assay [1], in assay [6], in assay [3] and in assay [4] was “inactive” throughout.
Take `Cc1cc([C@@H]2CCCN2C)on1`: the Potency result in assay [1], in assay [6], in assay [3], in assay [4] and in assay [5] was “inactive” throughout.
On to `CCCN1CCc2cccc3c2[C@H]1Cc1ccc(O)c(O)c1-3`, for which the Potency entry in assay [1], in assay [6], in assay [2] and in assay [5] was “inactive” each time.

Values taken from PubChem BioAssay (Tox21).
